This is an account of results in PubChem BioAssay (NCATS).

Inconclusive results are not listed. A call without a number means that no potency is given here. Calls of active or inactive are those of the source. Calls follow the shape of the full dose curve.

Assay [1] can be described thus: Cytotoxicity counterscreen for inhibitors of SARS-CoV-2 cell entry (AID 1645845). Also: nearly all actives have a fitted effect of over 50% in size. The gist of the method: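 HEK293-ACE2 cells (Expi293F stably expressing human ACE2) seeded overnight, then compound for 1 h plus 48 h at 37C. Viability as ATP content by luminescence; normalized to wells with cells and media-only wells.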
In general terms: Counterscreens check selectivity or assay interference.

Assay [2] can be described thus: Primary qHTS to identify inhibitors of SARS-CoV-2 cell entry (AID 1645846). Also: nearly all actives have a fitted effect of over 45% in size. Also: potency is read from the fitted curve at half-maximal effect. The settings on record: activity change, negative = inhibition: at 57.1 µM (top of the series) unless noted. Summed up:
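Luminescence readout (Bright-Glo luciferase) 48 h after pseudoparticle addition. HEK293-ACE2 cells, 1500/well; compound pre-incubation 1 h; Normalized to spike PP and bald PP.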
(In general: Quantitative high-throughput screening tests each substance at several concentrations.)

As to `C/C=C1\[C@H]2C=C(C)C[C@]1(N)c1ccc(=O)[nH]c1C2`, the Potency entry in assay [1] and in assay [2] was “inactive” in each case.
Consider `CC(=O)Nc1ccc(CC(=O)O)cc1`, for which the Potency result in assay [1] and in assay [2] was “inactive” throughout.
For the compound `CCCC(O)C(CC)CO` (stereo not given), the Potency entry in assay [1] and in assay [2] was “inactive” in each case.
Turning to `CN(C)CCOC(=O)COc1ccc(Cl)cc1`, the Potency result in assay [1] and in assay [2] was “inactive” in each case.
Consider `CCn1nc(C(=O)O)c(=O)c2cc3c(cc21)OCO3`, for which the Potency entry in assay [1] and in assay [2] was “inactive” each time.
For `CC(=O)NCc1c(I)c(NC(C)=O)c(I)c(C(=O)O)c1I`, the Potency result in assay [1] and in assay [2] was “inactive” throughout.
In the case of `CCN(CC)CCNC(=O)c1cc(S(C)(=O)=O)ccc1OC`, the Potency entry in assay [1] and in assay [2] was “inactive” throughout.
In the case of `CC(C)CN(C[C@@H](O)[C@H](Cc1ccccc1)NC(=O)O[C@H]1CO[C@H]2OCC[C@H]21)S(=O)(=O)c1ccc(N)cc1`, the Potency result in assay [1] and in assay [2] was “inactive” throughout.
On to `OCc1ccc(Cl)cc1Cl`, for which the Potency result in assay [1] and in assay [2] was “inactive” throughout.
Regarding `CCC(=O)c1c(O)cc(O)cc1O`, in assay [1], the Potency result was “inactive”. Further, in assay [2], the activity change, negative = inhibition is -5.3%.
For `Oc1ccccc1`, the Potency entry in assay [1] and in assay [2] was “inactive” throughout.
Take `CCCc1c2oc(C(=O)O)cc(=O)c2cc2c(=O)cc(C(=O)O)n(CC)c12`: the Potency entry in assay [1] is “inactive”. In addition, the activity change, negative = inhibition in assay [2] was -16.5%.
Regarding `CC[N+](C)(CC)CCOC(=O)C1c2ccccc2Oc2ccccc21`, the Potency entry in assay [1] and in assay [2] was “inactive” each time.
With `Cc1cccn2c(=O)c(-c3nnn[nH]3)cnc12`, the Potency entry in assay [1] and in assay [2] was “inactive” in each case.
In the case of `CO[C@@]1(NC(=O)C(C(=O)O)c2ccc(O)cc2)C(=O)N2C(C(=O)O)=C(CSc3nnnn3C)CO[C@@H]21` (stereo not given in full), the Potency entry in assay [1] is “inactive”. Moreover, the activity change, negative = inhibition in assay [2] is -1.77%.
For the compound `CC[C@H](C)[C@H](N)C(=O)O`, the Potency entry in assay [1] and in assay [2] was “inactive” throughout.
`Cc1ncc(CO)c(CO)c1O`: in assay [1], the Potency result is “inactive”. Further, the activity change, negative = inhibition in assay [2] was -1.83%.
In the case of `CCN1CCN(C(=O)N[C@@H](C(=O)N[C@@H]2C(=O)N3[C@@H]2SC(C)(C)[C@H]3C(=O)O)c2ccccc2)C(=O)C1=O`, the Potency entry in assay [1] and in assay [2] was “inactive” each time.
Consider `CCOC(=O)/C=C(C)/C=C/C=C(C)/C=C/c1c(C)cc(OC)c(C)c1C`, for which the Potency entry in assay [1] was “inactive”. Further, the activity change, negative = inhibition in assay [2] is -11.5%.
`CCOC(=O)c1ccc(O)cc1`: the Potency result in assay [1] and in assay [2] was “inactive” each time.
In the case of `O=c1[nH]c(=O)n([C@H]2C[C@H](O)[C@@H](CO)O2)cc1I`, the Potency result in assay [1] was “inactive”. Further, in assay [2], the Potency was 15.8 µM (active).
As to `Cc1ccc(C(C)C)c(O)c1`, in assay [1], the Potency result was “inactive”. The activity change, negative = inhibition in assay [2] is -6.21%.
As to `CC(C)=CCC/C(C)=C/CO`, the Potency result in assay [1] is “inactive”. The activity change, negative = inhibition in assay [2] came out at 2.42%.
`COC(=O)c1ccc(O)cc1`: the Potency result in assay [1] and in assay [2] was “inactive” each time.
In the case of `CCO/C([O-])=N/c1c[n+](N2CCOCC2)no1`, the Potency result in assay [1] and in assay [2] was “inactive” throughout.
As to `CCOC(=O)O[C@]1(C(=O)OCCl)CC[C@H]2[C@@H]3CCC4=CC(=O)C=C[C@]4(C)[C@H]3[C@@H](O)C[C@@]21C`, the Potency entry in assay [1] and in assay [2] was “inactive” each time.
On to `Cc1nnc(SCC2=C(C(=O)O)N3C(=O)[C@@H](NC(=O)Cn4cnnn4)[C@H]3SC2)s1`, for which the Potency result in assay [1] and in assay [2] was “inactive” each time.
Turning to `O=C(O)/C=C\C(=O)O`, the Potency result in assay [1] and in assay [2] was “inactive” throughout.
As to `O=c1[nH]c(=O)n([C@H]2CCCO2)cc1F`, the Potency entry in assay [1] and in assay [2] was “inactive” each time.
Consider `Cc1ccc(C(=O)C(=O)O)cc1C`, for which, in assay [1], the Potency result is “inactive”. The activity change, negative = inhibition in assay [2] is -19.4%.
On to `NC(=O)NC1NC(=O)NC1=O` (stereo not given), for which the Potency entry in assay [1] and in assay [2] was “inactive” in each case.
For `COC(=O)c1cc(Cl)ccc1NS(=O)(=O)C(F)(F)F`, the Potency result in assay [1] and in assay [2] was “inactive” throughout.
As to `CC(=O)OCC(=O)[C@@]1(O)[C@H](C)C[C@H]2[C@@H]3CCC4=CC(=O)C=C[C@]4(C)[C@@]3(F)[C@@H](O)C[C@@]21C`, the Potency entry in assay [1] and in assay [2] was “inactive” each time.
Turning to `Cc1cc(OI)c(C(C)C)cc1-c1cc(C(C)C)c(OI)cc1C`, the Potency result in assay [1] and in assay [2] was “inactive” each time.
Consider `NC(=O)c1cc[n+](CC2=C(C(=O)[O-])N3C(=O)[C@@H](NC(=O)Cc4cccs4)[C@H]3SC2)cc1`, for which the Potency result in assay [1] and in assay [2] was “inactive” each time.
Turning to `CC(=O)OC(C)OC(=O)C(C)c1ccc(-c2ccccc2)c(F)c1` (stereo not given), the Potency result in assay [1] was “inactive”. In addition, the activity change, negative = inhibition in assay [2] was -21.2%.
Taken in the same sequence, the figures for `O=C(CO)[C@@H](O)[C@H](O)[C@@H](O)CO` were “inactive” and -14.3%.
With `O=C(O)CN(CCN(CC(=O)O)CC(=O)O)CCN(CC(=O)O)CC(=O)O`, the Potency entry in assay [1] and in assay [2] was “inactive” each time.
Consider `NCCCC[C@H](N[C@@H](CCc1ccccc1)C(=O)O)C(=O)N1CCC[C@H]1C(=O)O`, for which, in assay [1], the Potency entry was “inactive”. In addition, the activity change, negative = inhibition in assay [2] was -27.7%.
For `CCCOC(=O)c1ccccc1`, the Potency result in assay [1] and in assay [2] was “inactive” each time.
On to `NC(N)=Nc1nc(CSCC/C(N)=N/S(N)(=O)=O)cs1`, for which the Potency result in assay [1] and in assay [2] was “inactive” in each case.
`CCC[C@@H]1C[C@@H](C(=O)N[C@@H]([C@H]2O[C@H](SC)[C@H](O)[C@@H](O)[C@H]2O)[C@@H](C)O)N(C)C1`: the Potency result in assay [1] and in assay [2] was “inactive” in each case.
As for `CC(=O)Nc1ccc(OC(=O)c2ccccc2OC(C)=O)cc1`, the Potency result in assay [1] was “inactive”. Further, in assay [2], the activity change, negative = inhibition is -2.29%.
In the case of `O=C(O)Cc1cccc2ccccc12`, the Potency entry in assay [1] and in assay [2] was “inactive” throughout.
As to `COc1ccc2cc([C@H](C)C(=O)O)ccc2c1`, the Potency result in assay [1] and in assay [2] was “inactive” throughout.
